Results on 23 molecules are retold here after PubChem BioAssay AID1259400 (National Center for Advancing Translational Sciences (NCATS), 2018).

Out of some 350,000 compounds screened, about 2,100 (0.6%) were called active. Another 1% or so got no clear call; they are omitted. For the sample, actives were picked, then their nearest neighbours and some compounds at random. A number with no mark means an inactive call.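 Rule for the calls: active = activity change of -60% or lower, but not beyond a set lower limit; inconclusive = change between -60% and -40%, or beyond the set limit; inactive = change above -40%.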
% is set by controls: 0 for no effect and ±100 for the full control effect.

The target in this assay is Relaxin receptor 1 (Homo sapiens) (UniProt Q9HBX9). Nature of the assay: qHTS Assay for Antagonists of the Relaxin Receptor RXFP1. The note with it: HEK293-RXFP1, relaxin-stimulated cAMP HTRF, 30 min; at 57.5 µM; stronger effect = lower value. (In general: Quantitative high-throughput screening tests each substance at several concentrations.)
Chain of Relaxin receptor 1 (Homo sapiens) (Q9HBX9 whole entry, looked up): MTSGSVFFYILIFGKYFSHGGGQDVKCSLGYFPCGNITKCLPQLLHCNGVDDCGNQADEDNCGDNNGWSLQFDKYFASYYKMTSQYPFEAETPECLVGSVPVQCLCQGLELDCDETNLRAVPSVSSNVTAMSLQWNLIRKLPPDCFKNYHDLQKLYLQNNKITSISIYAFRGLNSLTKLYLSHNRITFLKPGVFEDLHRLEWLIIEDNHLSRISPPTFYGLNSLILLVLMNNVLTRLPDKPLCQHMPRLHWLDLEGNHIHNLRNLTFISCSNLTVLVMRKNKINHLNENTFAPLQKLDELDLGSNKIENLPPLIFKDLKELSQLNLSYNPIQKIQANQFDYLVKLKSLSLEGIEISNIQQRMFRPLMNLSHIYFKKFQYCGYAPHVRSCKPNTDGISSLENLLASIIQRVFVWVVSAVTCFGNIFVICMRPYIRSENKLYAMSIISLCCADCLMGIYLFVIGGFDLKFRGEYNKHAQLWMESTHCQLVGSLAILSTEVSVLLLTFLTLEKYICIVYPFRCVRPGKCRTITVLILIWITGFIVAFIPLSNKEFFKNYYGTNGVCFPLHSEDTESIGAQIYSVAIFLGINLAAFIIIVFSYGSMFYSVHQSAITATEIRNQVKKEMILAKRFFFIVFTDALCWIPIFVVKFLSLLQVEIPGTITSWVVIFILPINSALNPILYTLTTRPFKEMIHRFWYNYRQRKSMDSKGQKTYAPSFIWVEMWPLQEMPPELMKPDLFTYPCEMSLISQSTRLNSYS
As to `CC(Nc1nc(N2CCCC2)nc2ccccc12)c1ccccc1` (stereo not drawn), the activity change, negative = inhibition is -10.3%.

`CCN(CC)c1ccc(NS(=O)(=O)c2cc(-c3cc(C)no3)ccc2C)c(C)c1`: the activity change, negative = inhibition is -32.3%.

As for `O=C(CCOc1ccccc1)N(Cc1cccnc1)c1nc2ccc(Cl)cc2s1`, the activity change, negative = inhibition was 0.968%.

For `COc1cccc(-c2noc(C3CCCN(C(=O)c4ccc(F)cc4)C3)n2)c1` (stereo not drawn), the activity change, negative = inhibition was -66.4% (active).

Turning to `Cn1c(C(=O)N2CCC(C(=O)N3CCN(c4ccccc4)CC3)CC2)cc2sccc21`, the activity change, negative = inhibition was -7.62%.

With `CN[C@@H]1[C@@H](O)[C@@H](O[C@@H]2[C@H](O)[C@H](O[C@H]3OC(CN)=CC[C@H]3N)[C@@H](N)C[C@H]2N)OCC1(C)O` (stereo partly drawn), the activity change, negative = inhibition was -9.15%.

Regarding `O=c1cnnc(Nc2ccccc2)[nH]1`, the activity change, negative = inhibition was 9%.

On to `COc1cccc(NC(=O)CSc2nnc(-c3cccnc3)o2)c1`, for which the activity change, negative = inhibition is -83.2% (active).

In the case of `CCn1c(C)c(C)c2cc(C(=O)NCCc3cc(OC)ccc3OC)ccc21`, the activity change, negative = inhibition is -30.2%.

For the molecule `COC(=O)c1cc(Cl)c(NC(C)=O)cc1OC`, the activity change, negative = inhibition was -14.6%.

In the case of `CCc1ccccc1NC(=O)c1sc2nc3c(cc2c1N)CN(Cc1ccccc1)CC3`, the activity change, negative = inhibition was -0.166%.

For `COc1cc(/C=C/C(N)=O)cc(OC)c1OC`, the activity change, negative = inhibition is -9.25%.

Turning to `CCCN(CCC)CCNC(=O)c1ccc2c(c1)NC(=O)C(CS(=O)(=O)Cc1cccc(Br)c1)N2` (stereo not drawn), the activity change, negative = inhibition was -10.4%.

With `CCc1cccc(C)c1Nc1c(-c2ccc(N(C)C)cc2)nc2ncccn12`, the activity change, negative = inhibition was -15.1%.

As for `O=[N+]([O-])/C=C/c1ccc2c(ccn2Cc2ccccc2)c1`, the activity change, negative = inhibition was -93.7% (active).

`Cc1ccc(C2CCN(C(=O)c3cnn(-c4ccccc4Cl)c3C3CCN(C(=O)OC(C)(C)C)CC3)C2)cc1` (stereo not drawn): the activity change, negative = inhibition is -70.8% (active).

For the molecule `Cc1cccc(N2CCN(C(=O)C3CCN(S(=O)(=O)c4cnc[nH]4)CC3)CC2)c1C`, the activity change, negative = inhibition was -5.38%.

Take `CCOC(=O)c1c(NC(=O)CSc2nccc(=O)[nH]2)sc(C)c1C`: the activity change, negative = inhibition is -91.3% (active).

Regarding `Cc1ccc(CN2CCc3nc(N4CCN(C)CC4)ncc3C2)cc1`, the activity change, negative = inhibition was -7.68%.

As for `CC(=O)OC1=C(C(C)=O)N(Cc2ccccc2)S(=O)(=O)c2ccccc21`, the activity change, negative = inhibition was -3.88%.

`Cc1cc(-c2n[nH]c(=S)n2/N=C/C(Br)=C/c2ccccc2)n[nH]1`: the activity change, negative = inhibition was -5.02%.

With `C#CCOc1ccc(/C=C2/C(=O)ON=C2C)cc1OCC`, the activity change, negative = inhibition is -2.39%.

Regarding `COc1ccc(OC)c(NC(=O)/C=C/c2ccc(C)o2)c1`, the activity change, negative = inhibition is -0.228%.
